SARS PLP yeast – blocks SARS-CoV papain-like protease in a yeast assay. S. cerevisiae expressing SARS-CoV PLpro, growth rescue. AID 485353. Potency, µM (titrated, usually from 32.9 µM), hits mostly activators. 0.19% of 330,000 active; calls by dose curve; also: nearly all actives have a fitted effect of over 55% in size
Sm TGR inh – inhibitors of Schistosoma mansoni thioredoxin glutathione reductase | Potency, µM (highest dose often 114 µM), hits mostly inhibitors | AID 485364 | purified TGR, DTNB reduction, TNB absorbance 405 nm | 3% of 360,000 active; active = well fitted inhibition curve with a large enough effect; inconclusive = small, poorly fitted or top-dose-only effect; inactive = no such curve, though single readings can be large or run the other way; also: nearly all actives have a fitted effect of over 60% in size
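TGR 20 nM + NADPH 100 uM (dispensed conc.), cpd preinc 15 min RT; start with NADPH (500 uM addition) then DTNB (15 mM addition). Kinetic TNB absorbance, 405 nm filter. Four-parameter Hill fit across titration.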
Each line names hits and unclear results; the compound was inactive in the other large screens. In the library only some 3% were active in any assay of this set; here they are far more common.

Cc1nc2ccccc2c(=O)n1/N=C/c1ccc([N+](=O)[O-])o1	Sm TGR inh 14µM
O=C(CC(Cc1ccccc1)c1ccco1)NCc1ccco1 (centres undefined)	Sm TGR inh inconclusive
Cc1ccc(/C=C2/C(=O)NC(=O)N(C)C2=O)cc1	none
Cc1cc(C)c(OCC(=O)N(Cc2ccco2)Cc2ccco2)c(C)c1	none (no result: SARS PLP yeast)
O=C(c1ccc(Br)o1)N1CCCc2ccccc21	none
O=C1NC(=O)C(=Cc2cc3c(cc2[N+](=O)[O-])OCO3)C(=O)N1	Sm TGR inh inconclusive
CCN1C(=O)NC(=O)/C(=C\c2cn(CC(=O)O)c3ccccc23)C1=O	Sm TGR inh inconclusive
COc1ccc(NS(=O)(=O)c2ccc(NC(=S)NC(=O)c3ccc(F)cc3)cc2)nn1	Sm TGR inh 44.7µM
CCOc1ccc(N2Cc3ccccc3C2)cc1	Sm TGR inh 56µM
CCc1nnc(NS(=O)(=O)c2ccc(NC(=S)NC(=O)c3ccc(F)cc3)cc2)s1	SARS PLP yeast inconclusive, Sm TGR inh 44.7µM
CCOc1ccc(S(=O)(=O)N(CC(=O)Nc2ccc(OC)c(Cl)c2)c2ccccc2)cc1	none (no result: SARS PLP yeast)
NC(=O)C1=C[C@H](c2ccc3c(c2)OCO3)C[C@H](OCc2ccc(CO)cc2)O1	Sm TGR inh 56.2µM
O=C(/C=C/c1ccco1)NC(=S)Nc1nc(-c2ccc(Cl)cc2)cs1	none
COc1cc(/C=C2\C(=O)NC(=O)N(c3ccc(C)cc3)C2=O)cc(OC)c1O	Sm TGR inh inconclusive
CC(C)c1ccc(NC(c2nnc(-c3ccccc3)o2)c2ccc(F)cc2Cl)cc1 (centres undefined)	none (no result: SARS PLP yeast)
Cc1ccc(/C=N/n2c(C)nc3ccccc3c2=O)o1	none
CCc1nc2cccnc2n1-c1ccc(CC(=O)Nc2ccc(C)cc2)cc1	none (no result: SARS PLP yeast)
NCCCn1c(C(=O)c2cc(Cl)c(N)c(Cl)c2)c2ccc(C(F)(F)F)cc2[n+]1[O-]	Sm TGR inh 45µM
CN(Cc1ccco1)c1ncnc2ccc(-c3ccc4c(c3)OCCO4)cc12	none
COc1ccc(NC2CC(=O)N(C(C)C)C2=O)cc1 (centres undefined)	Sm TGR inh 7.9µM
Cn1cc(C(=O)CCl)c2ccccc21	Sm TGR inh 3.55µM
Cc1ccc2[nH]c3c(c2c1)CCCC3NC(=O)CCl (centres undefined)	Sm TGR inh 45µM
Cn1cccc1Cc1nnc(SCC(=O)NCc2ccccc2Cl)n1-c1ccc(F)cc1	none
CCOc1ccc(C2=C(C(C)=O)Sc3nnc(C)n3N2C(C)=O)cc1	none (no result: SARS PLP yeast)
CCN(CC)c1sc(S(=O)(=O)c2ccccc2)nc1S(=O)(=O)c1ccc(C)cc1	none (no result: SARS PLP yeast)
N#Cc1c(N)nc(SCc2ccccc2)c(C#N)c1-c1ccco1	Sm TGR inh 50µM
COc1ccc([N+](=O)[O-])c(S(=O)(=O)c2ccc(Cl)cc2)n1	Sm TGR inh inconclusive
Cn1nnc(NC(=S)NC(=O)/C=C/c2ccco2)n1	Sm TGR inh 3.2µM
Cc1cc(OCC(=O)NCC2CCC(C(=O)O)CC2)c2c(C)c(Cc3ccccc3)c(=O)oc2c1 (centres undefined)	Sm TGR inh 31.6µM
CCCn1nnc(NC(=O)/C=C/c2ccco2)n1	Sm TGR inh 5.6µM
Cc1ccc(CNC(=O)CSc2nc3ccccc3nc2Cc2ccc(C)cc2)cc1	none (no result: SARS PLP yeast)
CCc1nnc(NS(=O)(=O)c2ccc(NC(=O)c3ccc(Br)cc3)cc2)s1	none
COc1ccc(CN(C(=O)Nc2cc(C)ccc2C)C2CCN(C(C)=O)CC2)cc1	none (no result: SARS PLP yeast)
COc1cccc(NC(=O)c2sc3nc(C)c(C(=O)Nc4ccc(C)cc4C)c(-c4ccc(C)o4)c3c2N)c1	none (no result: SARS PLP yeast)
O=C(CSc1nc2ccsc2c(=O)n1Cc1ccccc1F)NCc1ccccc1Cl	none (no result: SARS PLP yeast)
O=S(=O)(c1ccc(Cl)cc1)c1nc(-c2cccc(Br)c2)oc1NCc1ccccc1	none (no result: SARS PLP yeast)
CCc1nnc(NS(=O)(=O)c2ccc(NC(=S)NC(=O)c3cccnc3)cc2)s1	Sm TGR inh 17.8µM
CCOc1ccc(N2C(=O)NC(=O)/C(=C\c3ccccc3[N+](=O)[O-])C2=O)cc1	Sm TGR inh inconclusive
c1coc(-c2ccc3ncnc(NCc4cccs4)c3c2)c1	Sm TGR inh 31.6µM
O=C(O)Cn1cc(/C=C2\C(=O)NC(=O)N(Cc3ccco3)C2=O)c2ccccc21	Sm TGR inh 5.01µM
O=C(Nc1ccc(N2CCOCC2)cc1)NC1CCCCC1	none
COc1cccc(Cn2c(=O)n(Cc3ccccc3)c(=O)c3c2c2cc(OC)ccc2n3C)c1	none (no result: SARS PLP yeast)
COCCCn1c(=N)c(C(=O)NCc2cccnc2)cc2c(=O)n3cccc(C)c3nc21	none (no result: SARS PLP yeast)
COc1ccc(Cn2c(NCC(C)C)nc3c2c(=O)n(C)c(=O)n3C)cc1	none (no result: SARS PLP yeast)
Cc1nn(-c2ccccc2)c2c1cc1c(=O)[nH]c(=O)nc-1n2-c1cccc(C(F)(F)F)c1	none (no result: SARS PLP yeast)
Cc1cccc(Oc2ccc3c(c2)Oc2ccccc2NC3=O)c1	none (no result: SARS PLP yeast)
COc1ccc(-n2cc(C(=O)NCc3ccccc3Cl)c3ccccc3c2=O)cc1	none (no result: SARS PLP yeast)
CCOP(=O)(Cc1ccc(C(C)(C)CC(C)=O)o1)OCC	Sm TGR inh 15.8µM
O=C(CSc1nc2nc(-c3cccs3)cc(C(F)(F)F)c2c(=O)[nH]1)C(F)(F)F	Sm TGR inh 3.55µM
CN(Cc1ccccc1)C(=O)c1cc2c(s1)-c1ccc(Cl)cc1SC2	none (no result: SARS PLP yeast)
CC1c2cccn2CCN1S(=O)(=O)c1ccccc1 (centres undefined)	Sm TGR inh 40µM
O=C(Nc1ccccc1F)C1CCN(S(=O)(=O)c2cccnc2)CC1	none
Cc1cccc2nc(Cn3c(=O)n(-c4ccccc4)c(=O)c4c5c(sc43)CCC5)cc(=O)n12	none (no result: SARS PLP yeast)
Cc1ccc2[nH]c3c(c2c1)CCCC3C(N)=O (centres undefined)	none
O=C(O)C1=C[C@@H](c2ccccc2)C[C@@H](OCc2ccc(CO)cc2)O1	Sm TGR inh inconclusive
COc1ccc(NC(=O)C2CC(=O)N(C(C)C)C2)cc1 (centres undefined)	none
Clc1ccccc1-c1ccc2ncnc(NCc3cccs3)c2c1	none
Cn1c(CN2CCOCC2)nc2cc(NC(=O)c3ccccc3[N+](=O)[O-])ccc21	none (no result: SARS PLP yeast)
CCC(=O)N1N=C(c2cccs2)CC1c1ccc(C)cc1 (centres undefined)	none
O=[N+]([O-])c1ccc(N2CCCNCC2)c2ncccc12	none
Cc1[nH]n(C)c(=O)c1C(=O)c1c(-c2ccccc2Cl)noc1C	Sm TGR inh 44.7µM
COc1ccc([N+](=O)[O-])c(S(=O)(=O)c2ccccc2)n1	Sm TGR inh 0.1µM
Cc1cc(C)cc(N(CC(=O)NCc2ccccc2Cl)S(=O)(=O)c2c(C)noc2C)c1	none (no result: SARS PLP yeast)
CCN=c1scc(-c2cccs2)n1/N=C/c1cc(OC)ccc1O	none
Cc1ccc2c(c1)-c1c(cnc3cc(-c4ccc(F)cc4)nn13)CO2	none (no result: SARS PLP yeast)
CC(=O)N(/N=C/c1ccc([N+](=O)[O-])o1)c1nc2ccccc2c(=O)n1-c1ccccc1	Sm TGR inh 40µM
O=C(NCc1cccc(Cl)c1)c1ccc2c(Cl)c3c(nc2c1)CCCC3	none (no result: SARS PLP yeast)
CCOC(=O)C1=CC(=C2C(=O)N(CC)C(=S)N(CC)C2=O)c2ccccc2O1	Sm TGR inh 25µM
O=C(Nc1ccc(Cl)cc1C(=O)NCc1cccnc1)c1ccco1	none
CCN(CC)c1ccc(NC(=O)C2COc3ccc(OC)cc3C2)c(C)c1 (centres undefined)	none (no result: SARS PLP yeast)
COc1ccccc1C(=O)NC1(C(F)(F)F)C(=O)NC(C)=C1C#N (centres undefined)	none (no result: SARS PLP yeast)
COc1cc(/C=C/C(=O)O)cc(S(=O)(=O)NCc2ccco2)c1OC	Sm TGR inh 31.6µM
Cc1cc(N2CCN(C)CC2)nc2ccc(NC(=O)Nc3ccccc3Br)cc12	none (no result: SARS PLP yeast)
